# HP1b binding inh: inhibitors of HP1-beta chromodomain binding to methylated histone tails; AlphaScreen HP1-beta / biotin-H3K9me3 peptide binding; 390,000 compounds, 0.56% hits; AID 540317; Potency, µM (titrated, usually from 114 µM), for the others: at the highest dose activity change, negative = inhibition, actives largely listed as inhibitors; P83916; further: potency means the concentration at half of the fitted maximal effect; nearly all actives have a fitted effect of over 70% in size
#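 AlphaScreen: HP1-beta (50 nM) preformed 30 min with biotin-H3(1-18)K9me3 peptide (50 nM) in PBS pH 7.4, 0.01% Tween-20. Compound added for 30 min at RT, then streptavidin donor/nickel chelate acceptor beads (10 ug/mL) for 30 min.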
# CtBP-E1A blk: CtBP/E1A binding inhibition. 340,000 compounds, 0.49% hits. activity change, % (test concentration not listed). AlphaScreen GST-E1A/His-CtBP binding, 1536-well; hits give low values; in the data active means activity change below about -65%; inconclusive means mostly about -30% to -63%; further: on the % scale 0 is the no-effect control and ±100 the full control effect
#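 AlphaScreen with 125 nM GST-E1A and 125 nM His-CtBP (5X stocks) in Tris pH 8.0, 300 mM NaCl, BSA, Tween 20, TCEP. Compounds preincubated 2 h at 37 deg C, then glutathione donor/nickel acceptor beads added for 1 h at 37 deg C in dark.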
# Six1-Eya2 blk: inhibitors of human Six1/Eya2 interaction; 360,000 compounds, 0.56% hits; activity change, % (test concentration not listed); AlphaScreen GST-Six1/His-Eya2 binding, biochemical; hits give low values; Q15475+O00167; AID 651725; in the data active means activity change below about -65%; inconclusive means mostly about -30% to -63%; further: on the % scale 0 is the no-effect control and ±100 the full control effect
#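 AlphaScreen luminescence read after one hour at 37 °C in darkness. Pin-transferred compounds met GST-Six1 and His-Eya2 protein (5X stock 250 nM/500 nM) plus glutathione donor and Ni-chelate acceptor beads (5X, 50 ug/mL).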
# G9a inh: inhibitors of human histone lysine methyltransferase G9a; Q96KQ7; 350,000 compounds, 8.8% hits; Potency, µM (doses to about 102 µM), for the others: at the highest dose activity, negative = inhibition, actives largely listed as inhibitors; G9a H3K9 monomethylation, AlphaScreen, 2 h; further: potency means the concentration at half of the fitted maximal effect; on the % scale 0 is the no-effect control and ±100 the full control effect; nearly all actives have a fitted effect of over 75% in size
#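 G9a (20 nM) was preincubated 15 min with compound, then reacted 2 h at room temperature with 500 nM biotin-H3K9 peptide and 20 µM SAM. Monomethyl-H3K9 detected by AlphaScreen using anti-H3K9me1 antibody.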
# BAZ2B block: inhibitors of human BAZ2B bromodomain | Q9UIF8 | AlphaScreen BAZ2B-H3K14Ac peptide displacement | Potency, µM (highest dose often 114 µM), for inactives: at the highest dose activity change, negative = inhibition, usual class: inhibitors | 360,000 compounds, 4.4% hits | AID 504333; further: potency means the concentration at half of the fitted maximal effect; on the % scale 0 is the no-effect control and ±100 the full control effect; nearly all actives have a fitted effect of over 60% in size
#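 In this displacement format the biotinylated H3(5-23) peptide acetylated at Lys14 serves as ligand at 50 nM, with BAZ2B at 50 nM in PBS pH 7.4 containing 0.01% Tween-20. Donor and acceptor beads are 10 ug/mL final.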
# JMJD2A Tudor inh: JMJD2A Tudor domain (human) inhibition; O75164; 390,000 compounds, 4.4% hits; AlphaScreen JMJD2A-Tudor / H3K4me3 peptide binding; Potency, µM (series often up to 114 µM), for inactives: top-dose activity change, negative = inhibition, actives largely listed as inhibitors; further: potency means the concentration at half of the fitted maximal effect; on the % scale 0 is the no-effect control and ±100 the full control effect; nearly all actives have a fitted effect of over 50% in size
# Target sequence (O75164 whole entry, looked up, the tested form may be a part): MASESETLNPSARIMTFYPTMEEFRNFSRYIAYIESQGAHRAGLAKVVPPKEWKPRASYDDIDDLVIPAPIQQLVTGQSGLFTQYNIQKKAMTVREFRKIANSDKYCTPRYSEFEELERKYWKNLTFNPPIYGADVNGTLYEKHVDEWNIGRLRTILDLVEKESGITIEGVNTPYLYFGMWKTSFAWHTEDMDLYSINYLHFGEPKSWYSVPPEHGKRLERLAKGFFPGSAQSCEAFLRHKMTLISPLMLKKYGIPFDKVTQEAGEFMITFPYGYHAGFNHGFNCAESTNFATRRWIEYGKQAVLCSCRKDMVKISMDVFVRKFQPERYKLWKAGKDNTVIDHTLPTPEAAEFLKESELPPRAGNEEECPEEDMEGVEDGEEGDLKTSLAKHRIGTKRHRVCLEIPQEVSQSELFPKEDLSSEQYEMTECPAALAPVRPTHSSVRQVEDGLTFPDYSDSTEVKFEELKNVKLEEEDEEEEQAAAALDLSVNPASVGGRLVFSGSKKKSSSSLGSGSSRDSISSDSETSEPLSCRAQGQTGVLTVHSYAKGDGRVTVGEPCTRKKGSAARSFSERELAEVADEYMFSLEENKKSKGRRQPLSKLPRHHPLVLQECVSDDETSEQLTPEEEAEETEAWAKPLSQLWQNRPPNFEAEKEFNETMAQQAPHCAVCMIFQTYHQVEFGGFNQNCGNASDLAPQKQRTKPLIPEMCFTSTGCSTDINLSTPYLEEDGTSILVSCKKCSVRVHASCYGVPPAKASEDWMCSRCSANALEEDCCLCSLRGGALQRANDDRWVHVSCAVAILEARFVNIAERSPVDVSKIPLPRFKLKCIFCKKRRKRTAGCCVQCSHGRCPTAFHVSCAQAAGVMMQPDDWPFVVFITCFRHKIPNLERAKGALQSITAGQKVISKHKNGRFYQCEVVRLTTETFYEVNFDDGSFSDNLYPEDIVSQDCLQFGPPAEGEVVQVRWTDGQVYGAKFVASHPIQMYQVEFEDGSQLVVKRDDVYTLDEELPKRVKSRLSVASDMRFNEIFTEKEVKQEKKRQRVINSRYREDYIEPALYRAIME
# An asterisk follows results filed as active; ? = inconclusive; · = not tested or not shown; [ ] = another dose, or the depositor's remark. Shown are actives, neighbours in structure and some others; about 10% of the full set was active somewhere. Unless noted, the call rests on the fitted dose curve; in most records, active means well fitted inhibition curve with a large enough effect; inconclusive means small, poorly fitted or top-dose-only effect; inactive means no such curve, though single readings can be large or run the other way.
SMILES,HP1b binding inh,CtBP-E1A blk,Six1-Eya2 blk,G9a inh,BAZ2B block,JMJD2A Tudor inh
CCc1nc(-c2cc(S(=O)(=O)N3CCN(c4ccccc4)CC3)ccc2OC)no1,37.2%,·,·,-10.8%[59 µM],-1.0%,5.3%
CC(=O)N1CCc2cc(S(=O)(=O)NC(Cc3ccccc3)C(=O)Nc3ccc(C)cc3C)ccc21 (stereo not drawn),13.9%,·,·,-12.8%[59 µM],·,-21.3%
COc1ccc(C(=O)Nc2ccc(C(=O)OCc3cc(=O)n4nc(C5CC5)sc4n3)cc2)cc1,26.8%,·,·,-6.4%[59 µM],-14.8%,5.6%
CCCCOc1ccc(Cc2cnc(N)nc2N)cc1,29.0%,-5.7,1.0,·,-7.0%,-28.3%
Oc1ccc(C(=S)N2CCCCCC2)cc1,-17.9%,-5.6,3.3,31.6µM*,-1.2%[57.1 µM],-31.7%
Cc1ccc(-n2c(=O)[nH]c3sc4c(c3c2=O)CCNC4)cc1C,15.7%,·,·,-21.2%[59 µM],-2.2%,-17.1%
Nc1c(Cl)cc(C2=NCCn3c2c2ccc(C(F)(F)F)cc2[n+]3[O-])cc1Cl,17.5%,-14.3,-7.6,?,?,4.47µM*
O=C(/C=C/c1ccco1)N1CCN(S(=O)(=O)c2cccs2)CC1,?,-1.1,-5.2,39.8µM*,?,?
COc1ccc(-c2cc(C(F)(F)F)nc(SCC(=O)NCc3ccc(OC)c(OC)c3)n2)cc1,52.8%,·,·,-10.4%[59 µM],3.5%,-22.3%
COc1ccc(-n2cc(-c3ccccc3)c3c(NN4CCOCC4)ncnc32)cc1,?,-7.7,-10.4,50.1µM*,?,?
COc1cccc(C(=O)/C=C/Nc2ccc(S(=O)(=O)Nc3ccc(C(C)=O)cc3)cc2)c1,-17.9%,?,-24.0,50.1µM*,-3.4%,-13.8%
CCc1ccc(C(=O)c2cn(CC(=O)Nc3ccc(F)c(F)c3)c3cc(OC)c(OC)cc3c2=O)cc1,12.2%,·,·,-6.6%[59 µM],79.4µM*,-22.8%
C=C1c2cc(OC)ccc2NC(=O)N1CC,31.0%,-0.1,-1.1,31.6µM*,3.4%,-12.6%
O=C(N/N=C/c1cc(Cl)c(O)c(Cl)c1)c1cc2c(ccc3ccccc32)o1,-2.1%,?,-26.0,·,56.2µM*,?
CCc1ccc2nc(N(CCCN(C)C)C(=O)c3ccc(S(=O)(=O)N4CCCC4)cc3)sc2c1,18.5%,?,-14.6,50.1µM*,-30.3%,-35.3%
OC[C@H]1O[C@@H](n2cnc3c(Nc4ccccc4)ncnc32)[C@H](O)[C@H]1O,·,·,·,31.5%[12.7 µM],·,·
Cc1ccc(-c2nonc2NC(=O)c2ccco2)cc1C,29.4%,·,·,-50.0%[59 µM],-2.6%,-16.6%
CC(C)CNC(=O)C1CCN(Cc2ccc(OCc3ccccc3)cc2)CC1,?,-2.5,-5.1,?,?,1.12µM*
CSc1ccc(C(=S)N2CCCC2)cc1,?,-21.5,-4.8,31.6µM*,-20.5%,-10.6%
CCSc1ncc(Cl)c(C(=O)N2CCN(c3ccccc3OC)CC2)n1,2.7%,·,·,-6.4%[59 µM],-7.4%,-19.4%
CCCNc1ncc2c(=O)[nH][nH]c(=O)c2n1,3.5%,-25.0,-28.3,·,·,20µM*
NC[C@H](Cc1ccccc1)NCCCCC1CCCCC1,33.7%,0.9,-0.7,-8.7%[0.501 µM],-9.2%,-21.8%
CC(C)(C)Nc1nc(-c2ccc3c(c2)CCN3C(=O)C2CC2)cs1,?,-13.4,-6.8,39.8µM*,?,?
CCOC(=O)c1c(N)ssc1=S,?,7.9,-4.0,1µM*,?,?
